A number with no mark means an inactive call. How the calls were made is not given here.
Test system: Phorbol Ester (mouse)
Assay: PubChem AID 1788
Conditions: MDS Pharma lead profiling panel, radioligand binding, at 10 µM, hits give high values

CCOC(=O)N1CCC(NCCNC(=O)c2ccccc2C)CC1
inhibition: 25%

Reference: PubChem BioAssay AID1788 (Vanderbilt High Throughput Screening Facility, 2009)
